Source: PubChem BioAssay (National Center for Advancing Translational Sciences (NCATS))
KCNH2 3.1 block = qHTS for Inhibitors of KCHN2 3.1: Mutant qHTS | Potassium voltage-gated channel subfamily H member 2, brain isoform KCNH2 3.1 (human) | U2OS KCNH2 3.1, thallium flux FluxOr; stronger effect = lower value | activity change, % (tested at about 1.8 µM) | hit rate 0.95% among 340,000 | AID 720553, 2013;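 active = maximum activity change below -70%; inconclusive = maximum activity change from -70% to -50%; inactive = maximum activity change above -50%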;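 note: thallium influx rate constant from kinetic fluorescence after stimulation buffer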
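Thallium flux read-out: FluxOr dye with Red40 quencher in HBSS/HEPES, 45 min at RT. Rate constants from kinetic reads were normalized to positive and negative DMSO controls. Cells: U2OS virally expressing the 3.1 isoform.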
CtBP-E1A inh = qHTS Assay for Inhibitors of the CtBP/E1A Interaction; AlphaScreen GST-E1A/His-CtBP binding, 1536-well; stronger effect = lower value; activity change, % (no concentration beside the values); hit rate 0.49% among 340,000
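Steps: dispense buffer (Tris pH 8.0, NaCl 300 mM, TCEP 1 mM, BSA, Tween 20); add 5X protein mix (GST-E1A, His-CtBP, 125 nM each); pin 23 nL compound; 2 h at 37 °C, dark; add 5X beads (50 ug/mL); 1 h; read.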
JMJD2E inh = qHTS Assay for Inhibitors of Human Jumonji Domain Containing 2E (JMJD2E) | JMJD2E catalytic domain, FDH-coupled NADH fluorescence (FDH is formaldehyde dehydrogenase) | Potency, µM (titrated, usually from 57.1 µM), inactives show top-dose activity change, negative = inhibition, actives largely listed as inhibitors | hit rate 1.6% among 230,000 | AID 2147, 2009; active = well fitted inhibition curve with a large enough effect, not every such curve was filed as active; inconclusive = small, poorly fitted or top-dose-only effect, or another doubt; inactive = no such curve, though single readings can be large or run the other way;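 note: potency is the fitted concentration of half-maximal effect; 0% = wells with enzyme and -100% = buffer wells without enzyme; nearly all actives have a fitted effect of over 50% in size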
Target sequence (B2RXH2 1-337 limits assumed): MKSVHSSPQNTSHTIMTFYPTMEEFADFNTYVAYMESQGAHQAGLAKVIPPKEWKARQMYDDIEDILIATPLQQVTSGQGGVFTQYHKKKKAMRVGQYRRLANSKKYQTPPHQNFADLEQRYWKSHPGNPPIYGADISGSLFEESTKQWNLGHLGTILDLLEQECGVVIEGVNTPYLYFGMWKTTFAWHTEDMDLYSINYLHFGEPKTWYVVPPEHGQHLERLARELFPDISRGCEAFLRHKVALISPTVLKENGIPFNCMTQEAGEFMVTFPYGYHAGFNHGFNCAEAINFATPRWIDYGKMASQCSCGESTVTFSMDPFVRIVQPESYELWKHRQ
Six1-Eya2 inh = qHTS Assay for Inhibitors of the Six1/Eya2 Interaction; AlphaScreen GST-Six1/His-Eya2 binding, biochemical; stronger effect = lower value; activity change, % (no concentration beside the values); hit rate 0.56% among 360,000; Homeobox protein SIX1 (Homo sapiens) + Protein phosphatase EYA2 (Homo sapiens), …
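AlphaScreen luminescence read after one hour at 37 °C in darkness. Pin-transferred compounds met GST-Six1 and His-Eya2 protein (5X stock 250 nM/500 nM) plus glutathione donor and Ni-chelate acceptor beads (5X, 50 ug/mL).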
hERG WT inh = qHTS for Inhibitors of KCHN2 3.1: Wildtype qHTS | Voltage-gated inwardly rectifying potassium channel KCNH2 (Homo sapiens), Q12809 | U2OS, BacMam KCNH2, thallium flux FluxOr; stronger effect = lower value | activity change, % at 1.84 µM | hit rate 0.37% among 340,000;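 active = maximum activity change below -70%; inconclusive = maximum activity change between -70% and -50%; inactive = maximum activity change above -50%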
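U2OS cells transduced with wild-type KCNH2 virus are loaded with FluxOr dye for 45 min, and thallium flux is measured in kinetic reads before and after stimulation buffer. Rate constants are normalized to DMSO controls.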
* marks the source's active call; other numbers are inactive results; ? = inconclusive; · = no result given; + = active, no number; ! = not active in a repeat; [ ] = another dose, or the depositor's remark. The list is not random: actives were taken first. Their share in the collection is about 2%. Cut-off read from the data, not from the text of the source, unless noted: active = activity change below about -65%; inconclusive = mostly about -30% to -63%; inactive = weaker than that. Unless noted, % is set by controls: 0 for no effect and ±100 for the full control effect.

SMILES | KCNH2 3.1 block | CtBP-E1A inh | JMJD2E inh | Six1-Eya2 inh | hERG WT inh
CCCCn1c(N)c(N(CC(C)C)C(=O)COC(=O)c2ccccc2NCCO)c(=O)[nH]c1=O | 8 | 3 | · | 3 | -6
CCc1nc(SCC(=O)N2CCc3cc(OC)c(OC)cc3C2)c(C#N)cc1C | 18 | -1 | · | -1 | -3
CC(C)C[C@@H](COCc1ccc([N+](=O)[O-])cc1)N1CCN(C(=O)c2ccc(C(F)(F)F)cc2)CCC1=O | · | -90* | · | -69* | ·
CC(C(=O)Nc1cccc([N+](=O)[O-])c1)N1CCN(C/C=C/c2ccccc2)CC1 (stereo unspecified) | -85* | -26 | ? | -16 | 9
CCCCCC#CCC#CCC#CCC#CCCCC(=O)O | · | · | 16µM*! | · | ·
CC(C)(C)CN1CCNC(=O)C1CC(=O)NCCc1cnn(-c2ccccc2)c1 (stereo unspecified) | -17 | 3 | 8% | 6 | -3
O=C(CCCC(=O)OCC(=O)NC1CCCC1)Nc1ccccn1 | 17 | 1 | -7% | 3 | -11
Cc1ccc(C(=O)CSc2nc(N)cc(=O)[nH]2)cc1 | 1 | 5 | 1% | 1 | -10
COc1cccc(/C=N/NC(=O)C(=O)N2CCCC2)c1O | -14 | 10 | 0% | -89* | -5
CC1CN/C(=C\C(=O)c2ccccc2)C(=O)N1 (stereo unspecified) | 11 | -1 | 7% | -9 | 0
CC(=O)c1ccc(NC(=O)COC(=O)c2ccccc2N=Nc2ccc(N(C)C)cc2)cc1 | -7 | 0 | 6% | -68* | -6
CCOC(=O)c1cc2oc(C(c3nnnn3C3CCCCC3)N3CCOCC3)cc2[nH]1 (stereo unspecified) | -46 | 2 | 0% | -8 | 14
Cc1cccn2cc(COc3ccc(-c4ccccc4)cc3)nc12 | -101* | -1 | ? | -2 | 4
C=CCNC(=O)c1ccccc1NC(=O)c1ccccc1C | 4 | 5 | 2% | 2 | 0
N=C(N)c1ccc(N=Nc2c(O)ccc3c2[nH]c2ccccc23)cc1 | 9 | -67* | · | ? | 23
CCCC(=O)n1nc(-c2cccnc2)nc1NCc1ccccc1 | -125* | 0 | -6% | 2 | -2
O=C1CN(S(=O)(=O)c2ccccc2)CCN1 | 2 | -1 | · | 1 | 2
Cc1c(OCc2ccc(C(=O)O)cc2)ccc2c(-c3ccccc3)cc(=O)oc12 | 0 | 1 | ? | -74* | -9
Nc1ccc(N=Nc2ccccc2)c2ccccc12 | 20 | -25 | -5% | -16 | 16
COc1ccc(NC(=O)COc2cccc3c2CCN(C)C3=O)c(OC)c1 | -2 | 5 | · | ? | -22
Cc1ccc(OCC(=O)Nc2ccccc2N2CCCC2)c(C)c1 | -11 | -8 | 5% | ? | +
O=C(COC(=O)c1ccco1)Nc1cccc(S(=O)(=O)N2CCCCC2)c1 | 14 | · | · | -2 | 4
c1ccc(Cc2noc(CN3CCN(C4CCc5ccccc5C4)CC3)n2)cc1 (stereo unspecified) | -127* | 0 | 2% | -15 | 34
COc1ccc(CCN(C)CCCOc2ccc(S(=O)(=O)c3[nH]c4ccccc4c3C(C)C)cc2)cc1OC | · | · | 25µM* | · | ·
O=[N+]([O-])c1cccc(N=Cc2sc3ccccc3c2O)c1 | · | · | 28µM* | · | ·
SMILES | KCNH2 3.1 block | CtBP-E1A inh | JMJD2E inh | Six1-Eya2 inh | hERG WT inh
Cc1ccc(C(=O)NC(=S)Nc2ccccc2N2CCCC2)cc1[N+](=O)[O-] | 5 | -29 | 12% | ? | -6
Cc1nnc(SCC(=O)c2c(N)n(C)c(=O)n(C)c2=O)[nH]c1=O | -4 | -73* | 7% | ? | 4
COc1ccc(C(=O)C2CCN(C(=O)c3ccc(OC)cc3)CC2)cc1 | -84* | 3 | · | -1 | -4
CC1CCc2c(sc3ncn4c(SCC(=O)NCc5ccco5)nnc4c23)C1 (stereo unspecified) | -5 | -5 | 4% | -4 | 5
COC(=O)/C(=C/c1c[nH]c2ccccc12)NC(C)=O | 3 | 8 | 20µM* | -4 | 1
O=C(CCCc1c[nH]c2ccccc12)NCc1ccc2c(c1)OCO2 | -2 | -2 | -7% | -11 | -4
COc1cccc(/C=N/Nc2ccnc(=O)[nH]2)c1O | 2 | -92* | · | -76* | 2
O=C(NC1CCCCC1)N1CCC(n2c(=O)[nH]c3ccccc32)CC1 | 0 | -3 | 2% | -2 | -12
COc1cc(/C=N/N2C(=O)CSC2=S)cc(Br)c1O | -10 | 0 | ? | ? | 9
Cc1cccc(N=Nc2ccc(O)c3ncccc23)c1 | 0 | -79* | -7% | -84* | -9
NC(=O)CC(NC(=O)Cc1ccc(Br)cc1)c1ccc(NC2CCC2)c([N+](=O)[O-])c1 (stereo unspecified) | -44 | -12 | 2% | -13 | 4
CN1C(=O)CC(Sc2ncccc2C(=O)O)C1=O (stereo unspecified) | -1 | 6 | 7% | 1 | -8
O=[N+]([O-])c1cccc(OCCN2CCC(Cc3ccccc3)CC2)c1 | -70* | -28 | · | ? | 5
Nc1nnnn1/N=C/c1ccc(Br)cc1 | -12 | 7 | · | 5 | 0
CC(O)/C=C/c1cccc[n+]1C (stereo unspecified) | 4 | 8 | 7.9µM* | 8 | -2
N/C(=N\OC(=O)c1cccs1)c1ccccc1 | · | 3 | -3% | 6 | 16
C#CCCOC(=O)N1C2=NC(C(=O)OC)=C(C(=O)OC)[C@@H]3N(Cc4ccccc4)c4ccccc4[C@]23C[C@H]1C(=O)OC | -136* | -11 | 17%[11.4 µM] | -7 | -3
Nc1[nH]c(N=NC(=O)c2ccccc2O)c2ccccc12 | -3 | ? | 25µM* | -78* | 7
CCCCCCN(C(=O)CCCCCN1C(=O)NC(c2ccc(-c3ccccc3)cc2)C(C(=O)OCc2ccccc2)=C1C)C(C)C(=O)NCCCC (stereo unspecified) | · | · | 35µM*! | · | ·
COc1cccc(-c2nc(CN3CCN(C(=O)c4ccco4)CC3)c(C)o2)c1OC | -90* | 3 | · | -1 | -2
C=CCn1c(SCC(=O)Nc2ccc3c(c2)OCO3)nnc1-c1ccccc1 | -1 | -2 | 1% | 6 | 3
Cc1cccc(/C=N/NC(=O)CN2CCCCCCC2)c1 | 18 | 5 | -26% | 4 | 7
COc1ccc(-c2cc(C(=O)Nc3ccc(C(N)=O)cc3)c3ccccc3n2)cc1OC | 0 | -1 | ? | -6 | 3
